{"source": "PubChem BioAssay (NCATS)", "note": "Records with an inconclusive call do not appear. A call without a number means that no potency is given here. Active and inactive are the calls of the source. The call rests on the fitted dose curve; in most records, active means well fitted inhibition curve with a large enough effect; inconclusive means small, poorly fitted or top-dose-only effect; inactive means no such curve, though single readings can be large or run the other way. Potency means the concentration at half of the fitted maximal effect.", "data": [{"test": "qHTS to identify inhibitors of the type 1 interferon - major histocompatibility complex class I in skeletal muscle: primary screen against the NCATS Mechanism Interrogation Plate v5.0 (MIPE) Libary (AID 1347411); further: nearly all actives have a fitted effect of over 65% in size", "conditions": "iHSKM cells + IFN-b, HiBiT-tagged MHC-I luminescence, 24 h; series mostly up to 45.8 µM", "procedure,_shortened": "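Cells were genome-edited human myoblasts carrying a HiBit tag on endogenous HLA-B. They were treated with IFN-beta (4.0 ng/ml) and titrated compounds (top 46 uM) for 24 hrs before lytic HiBiT detection.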", "values": [{"compound": "O=C(c1c(F)ccc(NS(=O)(=O)N2CC[C@@H](F)C2)c1F)c1c[nH]c2ncc(-c3cnc(C4CC4)nc3)cc12", "Potency": "inactive"}, {"compound": "C1=C/COCc2cc(ccc2OCCN2CCCC2)Nc2nccc(n2)-c2cccc(c2)COC/1", "Potency": "2.34 µM (active)"}, {"compound": "Cc1cc(C(=O)Nc2cc(Nc3ccc4c(/C=C/c5ccccn5)n[nH]c4c3)ccc2F)n(C)n1", "Potency": "29.4 µM (active)"}, {"compound": "Nc1nccc(-c2c(-c3ccc(F)cc3)ncn2C2CCCCC2)n1", "Potency": "inactive"}, {"compound": "O=C1Nc2nc(-c3c(O)cccc3OCC3CC3)cc([C@@H]3CCCNC3)c2CO1", "Potency": "3.7 µM (active)"}, {"compound": "COC(=O)N1CC2(CC2)C[C@H](C(=O)NO)[C@H]1C(=O)N1CCN(c2ccccc2)CC1", "Potency": "inactive"}, {"compound": "O=C(NCC(=O)N1CCCC1)Nc1ccc2cnccc2c1", "Potency": "inactive"}, {"compound": "COC(C)(C)CCn1nc(Nc2c(C)cccc2C)c2cnc(Nc3ccc(OCCN4CCCC4)c(F)c3)nc21", "Potency": "11.7 µM (active)"}, {"compound": "CS(=O)(=O)c1ccc(Oc2cc(F)cc(C#N)c2)c2c1[C@H](O)C(F)(F)C2", "Potency": "inactive"}, {"compound": "COC(=O)Nc1cc(Nc2cc(NC3CC3)c3ncc(C#N)n3n2)c(Cl)c(N2CCN(C)CC2)c1", "Potency": "4.66 µM (active)"}, {"compound": "FC(F)(F)c1ccc(CNc2ccc(Cc3c[nH]c4ncc(Cl)cc34)cn2)cn1", "Potency": "inactive"}, {"compound": "COC1CCN(C(=O)c2cc(Cc3n[nH]c(=O)c4ccccc34)ccc2F)CC1", "Potency": "inactive"}, {"compound": "FC(F)(F)c1ccc(/C=C/c2nc(COc3ccc(CCCCn4ccnn4)cc3)co2)cc1", "Potency": "inactive"}, {"compound": "C[C@@H](c1ccc2nccn2c1)n1nnc2ncc(-c3cnn(C)c3)nc21", "Potency": "inactive"}, {"compound": "O=C([C@@H](Cc1cccc(C(F)(F)F)c1)NS(=O)(=O)c1cc(F)c2c(c1)CCNC2)N1CCCC1", "Potency": "inactive"}, {"compound": "CC[C@@H](C)Nc1cc(C(=O)NC2CC3CC[C@@H](C2)N3c2ccc(C(=O)C3CC3)cn2)c(C)cc1C(N)=O", "note": "(some centres undefined)", "Potency": "0.117 µM (active)"}, {"compound": "CN1C(=O)c2sccc2N(C)c2nc(Nc3ccc(S(N)(=O)=O)cc3)ncc21", "Potency": "26.2 µM (active)"}, {"compound": "Cc1c(F)ccc(C(=O)Nc2cc([N+](=O)[O-])ccc2N2CCN(C)CC2)c1Cl", "Potency": "inactive"}, {"compound": "Cn1cc(-c2ccc3c(c2)CCN3C(=O)Cc2cccc(C(F)(F)F)c2)c2c(N)ncnc21", "Potency": "inactive"}, {"compound": "CS(=O)(=O)Nc1cc2occ(NC=O)c(=O)c2cc1Oc1ccccc1", "Potency": "inactive"}, {"compound": "Cc1nc(NC(=O)N2CCCC2C(N)=O)sc1-c1ccnc(C(C)(C)C(F)(F)F)c1", "note": "(centres undefined)", "Potency": "4.66 µM (active)"}, {"compound": "CC(/C=C/C(=O)NO)=C\\[C@@H](C)C(=O)c1ccc(N(C)C)cc1", "Potency": "2.08 µM (active)"}, {"compound": "Cc1ccc(C(=O)Nc2ccc(CN3CCN(C)CC3)c(C(F)(F)F)c2)cc1C#Cc1cnc2[nH]ncc2c1", "Potency": "0.117 µM (active)"}, {"compound": "Fc1ccc(-c2nc(-c3ccccc3F)[nH]c2-c2ccncc2)cc1", "Potency": "inactive"}, {"compound": "C=CC(=O)Nc1ccc2ncnc(Nc3cccc(Br)c3)c2c1", "Potency": "11.7 µM (active)"}, {"compound": "N#Cc1ccnc(Nc2cc(C3CCN(C4COC4)CC3)cc(N3CCC(F)(F)C3)n2)c1", "Potency": "2.34 µM (active)"}, {"compound": "Cn1ncnc1[C@H]1c2n[nH]c(=O)c3cc(F)cc(c23)N[C@@H]1c1ccc(F)cc1", "Potency": "inactive"}, {"compound": "O=C(Cc1cccc(OC(F)(F)F)c1)Nc1ccc(CCCCc2nnc(NC(=O)Cc3ccccn3)s2)nn1", "Potency": "inactive"}, {"compound": "CN(C)N(C)C(=O)[C@@]1(Cc2ccccc2)CCCN(C(=O)[C@@H](Cc2c[nH]c3ccccc23)NC(=O)C(C)(C)N)C1", "Potency": "inactive"}]}]}
